Measurements: the supplement of paper PMC12067926

Assays:
Experiment in all cases: relative growth (AUC of 72 h growth curve relative to DMSO control, dAUC) (ratio); higher = more growth (less inhibition), active = hit call of the paper
Conditions in all cases: 20 µM;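 active = growth AUC significantly below the DMSO wells by Dunnett test; inactive = the rest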
[1] = tested on: Aeromonas 1 (Aeromonas sp. AE235)
Procedure, shortened: (§1)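 Each chemical was tested at 20 µM (1% DMSO) in 96-well plates seeded with a 1:100 dilution of cultures grown to carrying capacity in Luria–Bertani medium. These were isolates from Icelandic stream sediments and Silwood Park soil, as well as whole sediment communities. A plate reader took A600 readings hourly over 72 h, and three biological replicates were averaged. Relative growth (dAUC) is the spline-integrated area under the growth curve relative to the mean of the DMSO controls.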

[2] = tested on: Aeromonas 2 (Aeromonas sobria)
Procedure, shortened: as §1

[3] = tested on: Aeromonas 3 (Aeromonas popoffii)
Procedure, shortened: as §1

[4] = tested on: Argrobacterium 1 (Agrobacterium sp.)
Procedure, shortened: as §1

[5] = tested on: Arthrobacter 1 (Arthrobacter humicola)
Procedure, shortened: as §1

[6] = tested on: Arthrobacter 2 (Arthrobacter humicola)
Procedure, shortened: as §1

[7] = tested on: Arthrobacter 3 (Arthrobacter sp.)
Procedure, shortened: as §1

Community 10 = tested on: Community 10
Procedure, shortened: as §1

Community 4 = tested on: Community 4
Procedure, shortened: as §1

Community 6 = tested on: Community 6
Procedure, shortened: as §1

Community 7 = tested on: Community 7
Procedure, shortened: as §1

Community 8 = tested on: Community 8
Procedure, shortened: as §1

Community 9 = tested on: Community 9
Procedure, shortened: as §1

[8] = tested on: Flavobacterium 1 (Flavobacterium glaciei)
Procedure, shortened: as §1

[9] = tested on: Flavobacterium 2 (Flavobacterium succinicans)
Procedure, shortened: as §1

[10] = tested on: Hymenobacter 1 (Hymenobacter glaciei)
Procedure, shortened: as §1

[11] = tested on: Microbacterium 1 (Microbacterium arborescens)
Procedure, shortened: as §1

[12] = tested on: Neobacillus 1 (Neobacillus soli)
Procedure, shortened: as §1

[13] = tested on: Oryzobacter 1 (Oryzobacter terrae)
Procedure, shortened: as §1

[14] = tested on: Paenibacillus 1 (Paenibacillus castaneae)
Procedure, shortened: as §1

Measured: relative growth

C[C@@H]1[C@@H](c2ccc(Cl)cc2)SC(=O)N1C(=O)NC1CCCCC1
inactive: [1] 1.02 | [2] 1.02 | [3] 1.01 | [4] 1.04 | [5] 0.906 | [6] 0.925 | [7] 1.02 | Community 10 1.03 | Community 4 0.946 | Community 6 1.02 | Community 7 1.05 | Community 8 1.05 | Community 9 1.05 | [8] 0.937 | [9] 1.02 | [10] 1.12 | [11] 1.04 | [12] 1.06 | [13] 0.912 | [14] 1.02

CCCCCCCCCCCCNC(=N)N
inactive: [1] 0.94 | [2] 0.928 | [3] 0.97 | Community 7 0.993 | Community 8 0.788 | [9] 0.832 | [11] 0.881 | [12] 0.98 | [14] 0.893
active: [4] 0.233 | [5] 0.0065 | [6] 0.00389 | [7] 0.0063 | Community 10 0.505 | Community 4 0.501 | Community 6 0.407 | Community 9 0.294 | [8] 0.00294 | [10] 0.00418 | [13] 0.00315

COCC(=O)N(c1c(C)cccc1C)C(C)C(=O)OC (stereo not given)
inactive: [1] 1.03 | [2] 1.04 | [3] 1.04 | [4] 1.01 | [5] 0.944 | [6] 0.862 | [7] 0.994 | Community 10 1.06 | Community 4 1.05 | Community 6 1.03 | Community 7 1.08 | Community 8 0.993 | Community 9 1.09 | [8] 0.939 | [9] 0.99 | [10] 1.03 | [11] 1.02 | [12] 0.986 | [13] 1.01 | [14] 1.03

CCC(CC)Nc1c([N+](=O)[O-])cc(C)c(C)c1[N+](=O)[O-]
inactive: [1] 0.951 | [2] 0.973 | [3] 0.997 | [4] 0.993 | [5] 0.901 | [6] 0.884 | [7] 1.02 | Community 10 0.687 | Community 4 0.88 | Community 6 0.917 | Community 7 1.03 | Community 8 1.02 | Community 9 0.884 | [8] 1.03 | [9] 0.957 | [10] 0.926 | [11] 1.04 | [12] 0.918 | [13] 1.1 | [14] 0.933

COCc1cnc(C2=NC(C)(C(C)C)C(=O)N2)c(C(=O)O)c1 (stereo not given)
inactive: [1] 0.932 | [2] 0.973 | [3] 1 | [4] 1 | [5] 0.954 | [6] 1.01 | [7] 0.931 | Community 10 0.96 | Community 4 0.84 | Community 6 0.937 | Community 7 1.14 | Community 8 0.983 | Community 9 0.959 | [8] 0.978 | [9] 1 | [10] 1.02 | [11] 1.02 | [12] 0.961 | [13] 1.05 | [14] 0.966

N#CC(CCc1ccc(Cl)cc1)(Cn1cncn1)c1ccccc1 (stereo not given)
active: [6] 0.555 | [7] 0.666
inactive: [1] 0.938 | [2] 0.936 | [3] 1.01 | [4] 0.968 | [5] 0.81 | Community 10 1.09 | Community 4 0.946 | Community 6 0.958 | Community 7 0.96 | Community 8 0.951 | Community 9 0.939 | [8] 0.846 | [9] 0.856 | [10] 0.861 | [11] 0.909 | [12] 0.905 | [13] 1.02 | [14] 0.947

CC[C@H](C)[C@H]1O[C@]2(C=C[C@@H]1C)C[C@@H]1C[C@@H](C/C=C(\C)[C@@H](O[C@H]3C[C@H](OC)[C@@H](O[C@H]4C[C@H](OC)[C@@H](O)[C@H](C)O4)[C@H](C)O3)[C@@H](C)/C=C/C=C3\CO[C@@H]4[C@H](O)C(C)=C[C@@H](C(=O)O1)[C@]34O)O2.CO[C@H]1C[C@H](O[C@H]2[C@H](C)O[C@@H](O[C@@H]3/C(C)=C/C[C@@H]4C[C@@H](C[C@]5(C=C[C@H](C)[C@@H](C(C)C)O5)O4)OC(=O)[C@@H]4C=C(C)[C@@H](O)[C@H]5OC/C(=C\C=C\[C@@H]3C)[C@]54O)C[C@@H]2OC)O[C@@H](C)[C@@H]1O
inactive: [1] 0.949 | [2] 0.927 | [3] 1.06 | [4] 1.11 | Community 10 0.898 | Community 4 0.808 | Community 7 1.17 | Community 8 0.963 | [9] 0.975 | [10] 0.9 | [11] 0.963 | [12] 0.893
active: [5] 0.181 | [6] 0.00817 | [7] 0.16 | Community 6 0.662 | Community 9 0.624 | [8] 0.139 | [13] 0.286 | [14] 0.317

Cc1ccc(/N=C/N(C)/C=N/c2ccc(C)cc2C)c(C)c1
inactive: [1] 0.991 | [2] 0.995 | [3] 1 | [4] 0.984 | [5] 0.964 | [6] 0.821 | [7] 1.04 | Community 10 0.922 | Community 4 0.905 | Community 6 0.969 | Community 7 1.16 | Community 8 1.05 | Community 9 0.961 | [8] 1.02 | [9] 1 | [10] 1.04 | [11] 1.05 | [12] 0.964 | [13] 1.03 | [14] 0.969

O=C1c2ccccc2C(=O)N1SC(Cl)(Cl)Cl
inactive: [1] 1.04 | [2] 0.951 | [3] 0.992 | [4] 1.04 | [5] 1.04 | [6] 0.994 | [7] 1.1 | Community 10 0.818 | Community 4 0.962 | Community 6 0.721 | Community 7 0.943 | Community 8 0.913 | Community 9 1.01 | [8] 1.05 | [9] 0.983 | [10] 1.11 | [11] 1.02 | [12] 1.07 | [13] 0.988 | [14] 1.02

CC(C)OC(=O)C(C(=O)OC(C)C)=C1SCCS1
inactive: [1] 0.961 | [2] 0.967 | [3] 0.993 | [4] 1.02 | [5] 1.02 | [6] 0.922 | [7] 0.975 | Community 10 0.804 | Community 4 0.901 | Community 6 0.886 | Community 7 1.15 | Community 8 1 | Community 9 0.964 | [8] 0.993 | [9] 0.947 | [10] 1.09 | [11] 1.02 | [12] 1.01 | [13] 1.12 | [14] 0.965

COP(=O)(OC)OC=C(Cl)Cl
inactive: [1] 0.937 | [2] 0.977 | [3] 0.972 | [4] 0.977 | [5] 0.856 | [6] 0.86 | [7] 0.916 | Community 10 1.04 | Community 4 0.961 | Community 6 0.961 | Community 7 1.09 | Community 8 0.997 | Community 9 0.964 | [8] 1.01 | [9] 0.965 | [10] 0.909 | [11] 0.975 | [12] 0.893 | [13] 0.94 | [14] 0.984

COc1cc(C)c(C(=O)c2c(OC)ccc(Br)c2C)c(OC)c1OC
inactive: [1] 1.07 | [2] 1.03 | [3] 1.1 | [4] 1.04 | [5] 1.15 | [6] 0.768 | [7] 0.949 | Community 10 0.986 | Community 4 1.1 | Community 6 1.05 | Community 7 0.987 | Community 8 1.08 | Community 9 1.12 | [8] 0.992 | [9] 1.02 | [10] 1.16 | [11] 1.03 | [12] 1.06 | [13] 1.07 | [14] 0.965

CC1(C)CON(Cc2ccccc2Cl)C1=O
inactive: [1] 0.978 | [2] 0.966 | [3] 1.01 | [4] 1 | [5] 0.963 | [6] 0.879 | [7] 1.08 | Community 10 0.791 | Community 4 0.973 | Community 6 0.946 | Community 7 1.08 | Community 8 1.04 | Community 9 1.02 | [8] 1.02 | [9] 0.941 | [10] 0.974 | [11] 1 | [12] 0.965 | [13] 1.13 | [14] 0.973

CCSC(C)CC1CC(=O)C(/C(CC)=N/OC/C=C/Cl)=C(O)C1 (mixture of isomers)
inactive: [1] 0.981 | [2] 0.969 | [3] 0.986 | [4] 1.01 | [5] 0.93 | [6] 0.987 | [7] 0.986 | Community 10 0.965 | Community 4 1.09 | Community 6 1.01 | Community 7 1.02 | Community 8 1 | Community 9 1.12 | [8] 1 | [9] 0.981 | [10] 0.951 | [11] 1.03 | [12] 1.05 | [13] 1.03 | [14] 0.995
